High-throughput results (PubChem BioAssay)
The list is not random: actives were taken first. Their share in the collection is about 2.1%.
TDP43 rescue = qHTS of TDP-43 Inhibitors | Potency, µM (titrated, usually from 46.1 µM), without a hit: top-dose growth rescue (activation), most hits filed as activators | TDP-43 expressing yeast growth rescue, BacTiter-Glo, 24 h | actives 1.8% (n = 410,000); also: % of control where 0% means no effect; nearly all actives have a fitted effect of over 50% in size
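Galactose-induced TDP-43 yeast, OD600=0.02, compound pinned; 24 hr, 30 deg C; BacTiter-Glo luminescence for growth. Inhibitors of TDP-43 toxicity read as activators.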
aSyn yeast inh = qHTS of alpha-syn Inhibitors; actives 0.14% (n = 370,000); Potency, µM (titrated, usually from 46.1 µM), for inactives: top-dose growth rescue (activation), most hits filed as activators; AID 652106, 2013; Yeast expressing alpha-synuclein, growth rescue, BacTiter-Glo, 24 h; also: % of control where 0% means no effect; nearly all actives have a fitted effect of over 65% in size
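Readout is rescue of growth in alpha-synuclein-expressing yeast, so inhibitors of toxicity appear as activators. Growth after 24 hr at 30 deg C in galactose medium is quantified by luminescence.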
FUS suppressor = qHTS for Suppressors of FUS Proteinopathy: Primary screen using FUS-linked yeast assay; actives 0.24% (n = 390,000); S. cerevisiae FUS-expressing, growth rescue, OD600, 24 h; Potency, µM (titrated, usually from 76.6 µM), hits mostly activators;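 also: plate controls were DMSO vehicle for no effect and reference control for full effect; nearly all actives have a fitted effect of over 55% in size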
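Yeast FUS proteinopathy model; galactose-induced FUS (2%), starting OD 0.005. Cpds in dilution series, 24hr, 30C, 99% humidity. Abs 600 nm growth. Pos ctrl CP55940 (top 92uM final); neg ctrl DMSO.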
PTAP TSG101 blk = qHTS Assay for Iinhibitors of HIV-1 Budding by Blocking the Interaction of PTAP/TSG101; Tumor susceptibility gene 101 protein (Homo sapiens), Q99816; Fluorescence polarization, FITC-PTAP peptide / Tsg101 binding; Potency, µM (series often up to 115 µM), for the others: at the highest dose activity change, negative = inhibition, usual class: inhibitors; 340,000 tested, under 10 active; active = well fitted inhibition curve with a large enough effect in the main read-out, with a control signal flat, not every such curve was filed as active; inconclusive = small, poorly fitted or top-dose-only effect, or effect the other way, or a change in a side signal; inactive = no such curve, though single readings can be large or run the other way; also: % of control where 0% means no effect
Target sequence (Q99816 whole entry, looked up): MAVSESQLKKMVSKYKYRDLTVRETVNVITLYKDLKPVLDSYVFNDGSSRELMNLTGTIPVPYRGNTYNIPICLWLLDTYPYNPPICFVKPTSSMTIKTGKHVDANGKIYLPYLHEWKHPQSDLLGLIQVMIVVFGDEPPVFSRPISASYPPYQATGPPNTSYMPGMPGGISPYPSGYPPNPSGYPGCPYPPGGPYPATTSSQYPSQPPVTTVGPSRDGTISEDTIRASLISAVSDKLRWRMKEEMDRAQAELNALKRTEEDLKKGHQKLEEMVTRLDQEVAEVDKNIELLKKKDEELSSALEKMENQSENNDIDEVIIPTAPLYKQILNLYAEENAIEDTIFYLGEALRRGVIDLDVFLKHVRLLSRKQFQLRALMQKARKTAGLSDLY
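Steps: Tsg101 binding domain dispensed (10 uM final), compounds pinned in DMSO, FITC-labeled PTAP-motif peptide added (50 nM final); after 20 min binding at room temperature, polarization measured.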
Abeta rescue = qHTS for compounds that reverse cellular toxicity of Amyloid beta (A-beta) peptide in yeast: Primary Screen; Potency, µM (top dose mostly 46.1 µM), hits mostly activators; actives 0.063% (n = 410,000); yeast expressing A-beta42, growth rescue, OD600, 48 h; response scale: 0% DMSO, 100% iron-clioquinol control; also: nearly all actives have a fitted effect of over 55% in size
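Yeast growth medium received pinned compounds, then yeast cells expressing toxic A-beta were added; plates incubated at 30 C for 48 hr. Growth read as absorbance at 600 nm, normalized to DMSO and equimolar FeCl3 plus clioquinol controls.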
An asterisk follows results filed as active. Unless noted, calls follow the shape of the dose curve; as a rule, active = well fitted curve in the direction sought with a large enough effect; inconclusive = small, poorly fitted or top-dose-only effect, or another doubt; inactive = no such curve, though single readings can be large; an effect the other way counts as inactive or inconclusive. Potency is read from the fitted curve at half-maximal effect.

What do the screens show for `CN(c1ccccc1C(=O)O)S(=O)(=O)c1ccc2[nH]c(=O)oc2c1`?
TDP43 rescue: 31%; FUS suppressor: inactive; Abeta rescue: inactive

How did CCN(CC)C(=O)Cn1c(=O)n(CC2CCC(C(=O)NC)CC2)c(=O)c2sccc21 (centres undefined) do in these assays?
TDP43 rescue: -11%; FUS suppressor: inactive; Abeta rescue: inactive

How did Nc1ccc(C(=O)N/N=C/c2cccc(Oc3ccccc3)c2)cc1 do in these assays?
TDP43 rescue: 13µM*; aSyn yeast inh: 0%; FUS suppressor: inactive; PTAP TSG101 blk: -2%; Abeta rescue: inactive

How did Cc1ccc(Nc2ncnc3c2cnn3-c2ccccc2)c(C)c1 do in these assays?
TDP43 rescue: 35µM*; aSyn yeast inh: 3%; FUS suppressor: inactive; Abeta rescue: inactive

What do the screens show for `Cn1nc(C(=O)NCc2ccc(Cl)cc2)c2c1-c1ccccc1SC2`?
TDP43 rescue: 8%; FUS suppressor: inactive; Abeta rescue: inactive

What do the screens show for `COc1ccc(NC(=O)CSc2nc3ccccc3nc2N2CCC(C)CC2)cc1`?
TDP43 rescue: 12%; FUS suppressor: inactive; Abeta rescue: inactive

What do the screens show for `CCCCNC(=O)CN1C(=O)c2c(c3ccccc3n2C)C1c1ccc(OC)cc1` (centres undefined)?
TDP43 rescue: 0%; FUS suppressor: inactive; Abeta rescue: inactive

Results for CCNC(=O)Cc1ccc(NC(=O)N2CCCCc3ccccc32)cc1 ?
TDP43 rescue: 20%; FUS suppressor: inactive; Abeta rescue: inactive

Results for Cc1cc(Nc2ccc(O)cc2)ccc1N ?
aSyn yeast inh: -32%

How did Fc1ccc(-c2csc(-c3ccncc3)n2)cc1 do in these assays?
TDP43 rescue: 13µM*; aSyn yeast inh: 3%; FUS suppressor: inactive; PTAP TSG101 blk: -2%; Abeta rescue: inactive

Results for CCCCCCCCCCCCOC(=O)N1CCN(/[N+]([O-])=N/Oc2ccc([N+](=O)[O-])cc2[N+](C)=O)CC1 ?
aSyn yeast inh: -47%

Results for C=CCOc1ccc(/C=C/C(=O)OCC(=O)NCCc2ccccc2)cc1 ?
TDP43 rescue: 25µM*; aSyn yeast inh: 24%; FUS suppressor: inactive; PTAP TSG101 blk: 1%; Abeta rescue: inactive

How did O=C(O)Cc1cc2c(s1)CCCCC2 do in these assays?
TDP43 rescue: 13µM*; aSyn yeast inh: 9%; FUS suppressor: inactive; PTAP TSG101 blk: 1%; Abeta rescue: inactive

What do the screens show for `O=S(=O)(NCc1cccs1)c1ccc(Br)cc1`?
TDP43 rescue: 13%; aSyn yeast inh: 1%; FUS suppressor: inactive; PTAP TSG101 blk: -7%; Abeta rescue: inactive

What do the screens show for `c1ccc(C2Nc3ccccc3C3OCCCC23)cc1` (centres undefined)?
TDP43 rescue: 11µM*; aSyn yeast inh: -34%; FUS suppressor: inactive; PTAP TSG101 blk: 0%; Abeta rescue: inactive

What do the screens show for `COc1ccc(OC(C)C(=O)NCc2nc(-c3ccc(Cl)cc3)no2)cc1` (centres undefined)?
TDP43 rescue: 16µM*; FUS suppressor: inconclusive; Abeta rescue: inactive

Results for Cc1ccc(N2C(=O)[C@@H]3CSC(c4ccc(F)cc4)N3C2=O)cc1 (some centres undefined) ?
TDP43 rescue: inconclusive; FUS suppressor: inactive; Abeta rescue: inactive

What do the screens show for `O=C(CSc1nccn1Cc1ccc(F)cc1)Nc1nc2ccccc2s1`?
TDP43 rescue: inconclusive; aSyn yeast inh: 20µM*; FUS suppressor: inactive; Abeta rescue: inconclusive

How did COc1ccc(C2=CC(=O)C[C@H](c3ccc4c(c3)OCO4)C2)cn1 do in these assays?
TDP43 rescue: 14%; aSyn yeast inh: 2%; FUS suppressor: inactive; PTAP TSG101 blk: 0%; Abeta rescue: inactive

Results for Cc1csc(SCc2nnc(-c3ccccc3Br)o2)n1 ?
TDP43 rescue: 3%; aSyn yeast inh: -1%; FUS suppressor: inactive; PTAP TSG101 blk: -3%; Abeta rescue: inactive

How did CCOc1ccc(C(=O)NC2CC(=O)N(c3ccc(C)cc3)C2)cc1OCC (centres undefined) do in these assays?
TDP43 rescue: 29%; FUS suppressor: inactive; Abeta rescue: inactive

Results for O=C(COc1ccc(Cl)cc1)NCC(c1ccco1)S(=O)(=O)c1ccc(Cl)cc1 (centres undefined) ?
TDP43 rescue: 35µM*; FUS suppressor: inactive; Abeta rescue: inactive

How did O=C(CSc1nnc(-c2ccncc2)o1)c1cccc([N+](=O)[O-])c1 do in these assays?
TDP43 rescue: inconclusive; aSyn yeast inh: 0%; FUS suppressor: inactive; PTAP TSG101 blk: -9%; Abeta rescue: inactive

Results for C/C(=N\Nc1cc(C(F)(F)F)ccc1Cl)c1ccccc1O ?
TDP43 rescue: 24%; aSyn yeast inh: 0%; PTAP TSG101 blk: -1%; Abeta rescue: inactive

Results for Cc1ccc(OC(=O)CSc2nnc(-c3ccc4c(c3)OCO4)o2)c(C)c1 ?
TDP43 rescue: 18%; FUS suppressor: inactive; Abeta rescue: inactive

How did O=C(O)c1cncc(C#Cc2ccccc2)c1 do in these assays?
TDP43 rescue: 21%; aSyn yeast inh: 12%; FUS suppressor: inactive; PTAP TSG101 blk: 3%; Abeta rescue: inactive

How did COc1ccccc1-c1cc(C(F)(F)F)nc(S(=O)(=O)CCCC(=O)Nc2cccnc2Cl)n1 do in these assays?
TDP43 rescue: 13µM*; aSyn yeast inh: 0%; FUS suppressor: inactive; PTAP TSG101 blk: -3%; Abeta rescue: inactive

Results for COc1ccc(-c2onc(C)c2C)cc1S(=O)(=O)NCC(C)c1ccccc1 (centres undefined) ?
TDP43 rescue: 35µM*; FUS suppressor: inconclusive; Abeta rescue: inactive

Results for CC1(Cc2ccccc2OC(F)(F)F)C(=O)Nc2ccc(OC(F)(F)F)cc21 (centres undefined) ?
TDP43 rescue: -55%; aSyn yeast inh: 2%; FUS suppressor: inactive; Abeta rescue: inactive

How did COc1ccc(-c2cc(OC(=O)c3cccc(Cl)c3)c3c(C)oc(C)c3c(=O)c2)cc1 do in these assays?
TDP43 rescue: 6%; FUS suppressor: inconclusive; Abeta rescue: inactive

How did O=C(N/N=C\C=C\c1ccco1)C1COc2ccccc2O1 (centres undefined) do in these assays?
TDP43 rescue: 14µM*; aSyn yeast inh: 13%; FUS suppressor: inactive; PTAP TSG101 blk: 0%; Abeta rescue: inactive

How did Clc1cccc(-n2ncc3c(Nc4ccc5c(c4)OCCO5)ncnc32)c1 do in these assays?
TDP43 rescue: 0%; FUS suppressor: inactive; Abeta rescue: inactive
